Experimental findings from ChEMBL document CHEMBL1961873, “Compounds: GSK PKIS; Assays: Nanosyn kinase panel” (2012) are described below.

Assay [1] concerns the target Mitogen-activated protein kinase kinase kinase kinase 4 (Homo sapiens) (UniProt O95819). To be noted: at 1 µM.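 Further: reported figure is an averaged inhibition value.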
The target in assay [2] is Dual specificity mitogen-activated protein kinase kinase 1 (Homo sapiens) (UniProt Q02750). To be noted: at 0.1 µM.
Assay [3] has the same target. To be noted: at 1 µM.
Assay [4] concerns the target Misshapen-like kinase 1 (Homo sapiens) (UniProt Q8N4C8). To be noted: at 0.1 µM.
The target is the same in assay [5]. The conditions noted are these: at 1 µM.
Assay [6] deals with T1, Serine/threonine-protein kinase 4 (Homo sapiens) (UniProt Q13043).
T1 sequence (whole entry): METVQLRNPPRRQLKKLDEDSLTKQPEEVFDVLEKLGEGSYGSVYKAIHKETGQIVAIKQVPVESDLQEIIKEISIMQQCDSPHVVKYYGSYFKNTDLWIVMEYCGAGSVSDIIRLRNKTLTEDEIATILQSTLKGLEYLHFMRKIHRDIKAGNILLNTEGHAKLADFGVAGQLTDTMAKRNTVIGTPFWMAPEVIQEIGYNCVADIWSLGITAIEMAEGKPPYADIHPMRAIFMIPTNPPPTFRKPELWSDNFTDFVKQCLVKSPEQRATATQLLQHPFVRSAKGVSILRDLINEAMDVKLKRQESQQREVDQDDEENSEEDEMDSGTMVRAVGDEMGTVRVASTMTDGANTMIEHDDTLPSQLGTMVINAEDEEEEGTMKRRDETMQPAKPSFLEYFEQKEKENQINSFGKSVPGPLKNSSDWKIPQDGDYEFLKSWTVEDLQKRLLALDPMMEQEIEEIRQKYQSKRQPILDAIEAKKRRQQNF
To be noted: at 0.1 µM.

The target of assay [7] is T1, Serine/threonine-protein kinase 4 (Homo sapiens). To be noted: at 1 µM.
Assay [8] deals with T2, Serine/threonine-protein kinase 3 (Homo sapiens) (UniProt Q13188).
T2 sequence (whole entry): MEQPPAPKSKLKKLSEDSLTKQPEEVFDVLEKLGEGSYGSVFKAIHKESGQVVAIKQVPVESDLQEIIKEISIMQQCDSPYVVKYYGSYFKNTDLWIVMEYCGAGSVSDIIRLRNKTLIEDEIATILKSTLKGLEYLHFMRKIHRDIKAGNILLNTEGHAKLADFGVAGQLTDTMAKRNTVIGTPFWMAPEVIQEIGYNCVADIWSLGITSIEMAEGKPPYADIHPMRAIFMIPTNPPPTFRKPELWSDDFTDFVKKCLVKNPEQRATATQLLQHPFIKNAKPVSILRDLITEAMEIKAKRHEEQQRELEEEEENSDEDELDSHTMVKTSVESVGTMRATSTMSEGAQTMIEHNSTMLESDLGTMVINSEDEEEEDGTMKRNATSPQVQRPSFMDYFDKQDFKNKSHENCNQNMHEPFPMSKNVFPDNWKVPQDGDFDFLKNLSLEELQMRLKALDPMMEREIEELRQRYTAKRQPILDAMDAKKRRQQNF
To be noted: at 0.1 µM.

Assay [9] has as its target T2, Serine/threonine-protein kinase 3 (Homo sapiens). To be noted: at 1 µM.
In assay [10] the target is Serine/threonine-protein kinase 26 (Homo sapiens) (UniProt Q9P289). To be noted: at 0.1 µM.

Each structure is given as a SMILES string.

Mitogen-activated protein kinase kinase kinase kinase 4 (Homo sapiens), sequence (O95819 2-1239 limits assumed): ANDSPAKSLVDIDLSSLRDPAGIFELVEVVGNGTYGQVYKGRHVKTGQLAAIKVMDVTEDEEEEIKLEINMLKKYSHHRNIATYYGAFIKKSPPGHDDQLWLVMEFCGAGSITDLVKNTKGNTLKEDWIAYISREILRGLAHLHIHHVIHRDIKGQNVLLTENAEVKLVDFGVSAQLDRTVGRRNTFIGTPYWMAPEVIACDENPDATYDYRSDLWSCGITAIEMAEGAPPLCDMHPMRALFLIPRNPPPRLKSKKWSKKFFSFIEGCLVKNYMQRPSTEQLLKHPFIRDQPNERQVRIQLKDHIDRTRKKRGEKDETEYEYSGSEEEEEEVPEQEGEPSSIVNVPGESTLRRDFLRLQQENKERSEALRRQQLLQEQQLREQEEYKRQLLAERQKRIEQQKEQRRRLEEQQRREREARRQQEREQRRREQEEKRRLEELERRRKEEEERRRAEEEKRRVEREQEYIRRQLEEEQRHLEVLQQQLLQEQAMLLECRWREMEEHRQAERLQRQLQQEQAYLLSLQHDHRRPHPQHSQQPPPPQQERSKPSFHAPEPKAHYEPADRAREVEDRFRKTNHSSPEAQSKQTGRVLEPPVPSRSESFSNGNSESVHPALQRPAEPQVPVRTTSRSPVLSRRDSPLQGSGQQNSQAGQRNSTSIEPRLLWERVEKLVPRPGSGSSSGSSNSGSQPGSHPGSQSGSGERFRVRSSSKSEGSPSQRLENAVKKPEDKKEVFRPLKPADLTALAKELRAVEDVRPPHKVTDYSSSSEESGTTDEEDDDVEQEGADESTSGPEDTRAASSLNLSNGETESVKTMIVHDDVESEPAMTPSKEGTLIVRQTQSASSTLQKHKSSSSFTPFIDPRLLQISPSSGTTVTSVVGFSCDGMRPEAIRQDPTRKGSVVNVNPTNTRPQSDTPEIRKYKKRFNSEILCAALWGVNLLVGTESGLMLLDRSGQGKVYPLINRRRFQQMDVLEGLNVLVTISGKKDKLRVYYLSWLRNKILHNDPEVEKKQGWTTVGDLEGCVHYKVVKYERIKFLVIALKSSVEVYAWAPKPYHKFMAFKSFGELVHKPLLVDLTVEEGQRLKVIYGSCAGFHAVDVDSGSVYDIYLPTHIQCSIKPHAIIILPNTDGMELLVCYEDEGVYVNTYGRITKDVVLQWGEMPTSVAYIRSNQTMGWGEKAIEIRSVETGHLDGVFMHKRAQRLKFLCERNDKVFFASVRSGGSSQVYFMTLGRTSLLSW
Misshapen-like kinase 1 (Homo sapiens), sequence (Q8N4C8 whole entry, looked up): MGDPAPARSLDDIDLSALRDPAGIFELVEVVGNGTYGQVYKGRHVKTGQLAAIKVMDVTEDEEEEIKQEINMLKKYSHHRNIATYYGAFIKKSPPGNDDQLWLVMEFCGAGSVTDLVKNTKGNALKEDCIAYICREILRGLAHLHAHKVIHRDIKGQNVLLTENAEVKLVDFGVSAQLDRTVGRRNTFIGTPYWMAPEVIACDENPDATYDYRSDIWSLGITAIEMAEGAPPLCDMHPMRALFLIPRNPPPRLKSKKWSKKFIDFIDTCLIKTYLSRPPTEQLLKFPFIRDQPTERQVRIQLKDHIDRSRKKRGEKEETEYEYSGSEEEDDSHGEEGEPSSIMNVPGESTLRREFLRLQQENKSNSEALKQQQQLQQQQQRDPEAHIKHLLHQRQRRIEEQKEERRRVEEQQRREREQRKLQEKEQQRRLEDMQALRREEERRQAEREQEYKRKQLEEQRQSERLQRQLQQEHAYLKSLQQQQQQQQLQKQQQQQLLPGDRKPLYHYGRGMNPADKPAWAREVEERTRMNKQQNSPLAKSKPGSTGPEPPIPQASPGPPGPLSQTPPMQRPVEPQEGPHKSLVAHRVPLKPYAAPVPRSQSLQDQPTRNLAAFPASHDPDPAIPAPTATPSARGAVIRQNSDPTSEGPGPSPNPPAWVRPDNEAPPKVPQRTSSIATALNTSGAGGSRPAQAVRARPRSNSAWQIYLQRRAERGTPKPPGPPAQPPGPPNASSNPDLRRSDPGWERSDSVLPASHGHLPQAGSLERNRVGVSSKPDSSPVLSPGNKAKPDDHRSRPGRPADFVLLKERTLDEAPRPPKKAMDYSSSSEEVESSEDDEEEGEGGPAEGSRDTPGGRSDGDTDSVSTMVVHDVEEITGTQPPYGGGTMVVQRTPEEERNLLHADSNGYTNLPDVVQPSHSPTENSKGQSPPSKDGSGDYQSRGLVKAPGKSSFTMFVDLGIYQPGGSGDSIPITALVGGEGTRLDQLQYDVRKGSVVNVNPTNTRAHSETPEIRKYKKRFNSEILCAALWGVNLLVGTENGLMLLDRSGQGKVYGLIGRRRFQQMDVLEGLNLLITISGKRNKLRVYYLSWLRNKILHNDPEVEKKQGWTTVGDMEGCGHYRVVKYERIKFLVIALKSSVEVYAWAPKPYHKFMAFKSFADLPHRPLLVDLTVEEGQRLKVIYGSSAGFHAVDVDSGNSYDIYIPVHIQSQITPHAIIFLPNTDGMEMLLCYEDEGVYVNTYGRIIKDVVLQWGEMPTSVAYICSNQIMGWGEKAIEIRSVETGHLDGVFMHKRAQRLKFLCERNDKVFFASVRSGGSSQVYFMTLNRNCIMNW
Serine/threonine-protein kinase 26 (Homo sapiens), sequence (Q9P289 2-416 limits assumed): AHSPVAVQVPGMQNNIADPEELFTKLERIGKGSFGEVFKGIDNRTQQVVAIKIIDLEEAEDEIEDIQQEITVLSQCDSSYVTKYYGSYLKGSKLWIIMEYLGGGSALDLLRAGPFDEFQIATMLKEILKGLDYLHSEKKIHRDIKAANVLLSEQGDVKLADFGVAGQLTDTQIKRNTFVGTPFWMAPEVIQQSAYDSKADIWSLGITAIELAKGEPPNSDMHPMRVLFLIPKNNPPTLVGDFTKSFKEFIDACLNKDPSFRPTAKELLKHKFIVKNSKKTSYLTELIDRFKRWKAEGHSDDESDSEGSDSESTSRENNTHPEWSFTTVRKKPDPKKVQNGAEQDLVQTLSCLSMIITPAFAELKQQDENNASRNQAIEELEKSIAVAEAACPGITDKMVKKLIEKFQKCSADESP
Dual specificity mitogen-activated protein kinase kinase 1 (Homo sapiens), sequence (Q02750 whole entry): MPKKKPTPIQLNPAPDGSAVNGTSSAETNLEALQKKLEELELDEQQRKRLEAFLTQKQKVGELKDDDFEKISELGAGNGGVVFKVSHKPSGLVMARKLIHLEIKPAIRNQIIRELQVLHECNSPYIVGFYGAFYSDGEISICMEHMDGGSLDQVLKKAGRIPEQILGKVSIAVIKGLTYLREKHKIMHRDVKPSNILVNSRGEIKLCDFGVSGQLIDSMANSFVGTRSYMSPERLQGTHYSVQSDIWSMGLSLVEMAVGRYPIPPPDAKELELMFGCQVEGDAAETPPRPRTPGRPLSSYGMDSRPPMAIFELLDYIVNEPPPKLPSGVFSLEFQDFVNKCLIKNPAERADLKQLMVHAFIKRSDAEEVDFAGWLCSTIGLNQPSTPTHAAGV

For the molecule `C[C@@H](Oc1cc(-n2cnc3ccc(OC[C@@H](O)CO)cc32)sc1C(N)=O)c1ccccc1Cl`, the inhibition in [1] was 4.28%; in assay [2], -0.54%; in [3] it was 0.3%; in assay [4], -1.25%; in assay [5], 2.89%; in [6], 3.22%. For the same molecule, the inhibition in assay [7] is 34.1%; in assay [8], 2.75%; in assay [9] it was 25.7%; in assay [10], -0.27%.

Take `OCc1ccc(-c2nc(-c3ccccn3)c(-c3ccc4c(c3)OCO4)[nH]2)cc1`: the inhibition in [1] was found to be 6.4%; in assay [2] it was 5.12%; in assay [3] it was 4.13%; in assay [4] it was 5.77%; in [5] it was 7.23%; in assay [6], 6.59%. Further, the inhibition in assay [7] was 6.27%; in assay [8] it was 8.49%; in [9], 4.84%; in [10] it was -1.45%.

With `COc1cc(Nc2nccc(-c3cnn4ncccc34)n2)cc(OC)c1`, the inhibition in assay [1] was 78.9%; in assay [2], 3.92%; in assay [3] it was 26.4%; in assay [4] it was 20.6%; in assay [5], 71.9%; in assay [6], 5.52%. The inhibition in assay [7] is 35.6%; in assay [8] it was 5.54%; in assay [9], 29.6%; in assay [10] it was 0.99%.

For `CCOc1nccc2c1nc(-c1nonc1N)n2CC`, the inhibition came out at 14.3% in assay [1]; 3.44% in assay [2]; 3.14% in assay [3]; 5.33% in assay [4]; 13.8% in assay [5]; 12.1% in assay [6]. Besides, the inhibition in assay [7] was 22.7%; in assay [8], 11.4%; in assay [9] it was 21.8%; in assay [10] it was 0.4%.

`Nc1ccc(C#Cc2cncnc2Nc2ccc(OCc3cccc(F)c3)c(Cl)c2)cc1`: the inhibition in assay [1] is 0.49%; in [2], 2.6%; in assay [3], 3.23%; in assay [4] it was 3.73%; in [5], 1.66%; in [6], 2.07%. Also, the inhibition in assay [7] was 2.02%; in assay [8] it was 3.2%; in [9] it was 4.05%; in [10], -0.87%.

`Cc1ccc(C(=O)NC2CC2)cc1-c1ccc2[nH]ncc2c1`: the inhibition in assay [1] is -0.85%; in [2] it was -3.43%; in [3], -3.98%; in assay [4] it was -4.28%; in assay [5], -1.78%; in [6] it was -2.09%. The inhibition in assay [7] is 1.26%; in assay [8] it was -4.71%; in assay [9] it was -2.04%; in assay [10] it was -0.05%.

Consider `COc1cccc(-n2ncc3c(N/N=C/c4ccc(S(C)(=O)=O)cc4)ncnc32)c1`, for which the inhibition came out at 59.4% in assay [1]; 1.79% in [2]; 1.58% in [3]; 13.4% in assay [4]; 50.3% in assay [5]; 1.66% in [6]. In addition, the inhibition stood at 4.3% in [7], 0.59% in assay [8], 2.91% in [9] and 1.71% in [10].

With `O=S(=O)(CCOCc1ccc(-c2ccc3ncnc(Nc4ccc(OCc5cccc(F)c5)c(Cl)c4)c3c2)o1)c1ccccc1`, the inhibition in assay [1] is 7%; in [2], 2.11%; in assay [3] it was 3.33%; in assay [4], 3.54%; in assay [5], 5.66%; in [6], 4.3%. For the same molecule, the inhibition is 7.99% in assay [7], 0.99% in assay [8], 5.7% in assay [9] and -0.04% in [10].

As to `NS(=O)(=O)c1ccc(NC=C2C(=O)Nc3ccc4ncsc4c32)cc1`, the inhibition in [1] came to 79%; in [2], 17.5%; in assay [3], 68.3%; in assay [4], 62.9%; in assay [5], 78.9%; in [6] it was 74.5%. The inhibition in assay [7] is 80.4%; in assay [8] it was 73.1%; in [9], 78.2%; in assay [10], 62.1%.

Turning to `Cc1ccc(Nc2ccnc(Nc3cccc(C(N)=O)c3)n2)cc1O`, the inhibition in [1] is 28.9%; in [2], 4.22%; in [3], 4.94%; in assay [4], 6.27%; in assay [5] it was 22%; in assay [6], 5.18%. Moreover, the inhibition in assay [7] is 12.2%; in assay [8], 4.59%; in assay [9] it was 10.1%; in assay [10], 0.27%.

In the case of `NS(=O)(=O)c1cccc(Nc2cc(-c3ccc(F)cc3)n[nH]2)c1`, the inhibition in assay [1] worked out at 69.9%; in assay [2], 5.05%; in assay [3], 3.82%; in assay [4] it was 14.6%; in assay [5], 59.5%; in assay [6], 8.09%. In addition, the inhibition in assay [7] is 16.1%; in assay [8], 7.41%; in assay [9], 13.4%; in assay [10] it was -0.02%.

As to `CCS(=O)(=O)c1ccc(OC)c(Nc2nccc(N(C)c3ccc4c(C)n[nH]c4c3)n2)c1`, the inhibition worked out at 15.6% in [1]; 4.63% in [2]; 5.1% in assay [3]; 3.64% in assay [4]; 11.7% in assay [5]; 4.2% in assay [6]. Also, the inhibition is 5.13% in assay [7], 4.58% in [8], 5.24% in assay [9] and -2.14% in assay [10].

As to `Nc1nccc(C#Cc2cncnc2Nc2ccc(OCc3cccc(F)c3)c(Cl)c2)n1`, the inhibition came to 5.46% in assay [1]; 2.67% in assay [2]; 4.4% in [3]; 6.95% in assay [4]; 6.41% in [5]; 6.4% in [6]. Also, the inhibition in assay [7] was 10.4%; in assay [8] it was 6.63%; in [9] it was 7.32%; in assay [10] it was -1.78%.

Take `Nc1nccc(-c2c(-c3ccc(F)cc3)nn3cc(C(F)(F)F)ccc23)n1`: the inhibition in assay [1] is 2.37%; in assay [2], 1.8%; in assay [3], 0.93%; in [4], 1.74%; in assay [5], 1.52%; in assay [6], 0.23%. The inhibition in assay [7] is -0.05%; in assay [8] it was -0.79%; in assay [9], -0.81%; in [10], 0.43%.

In the case of `[O-][S+]1CCN(Cc2ccc(-c3ccc4ncnc(Nc5ccc(OCc6ccccc6)c(Cl)c5)c4c3)o2)CC1`, the inhibition in assay [1] is 3.32%; in assay [2], 2.1%; in assay [3] it was 3.29%; in assay [4] it was -0.23%; in assay [5], 1.36%; in assay [6], 0.8%. The inhibition in [7] is 1.83%; in [8], -0.27%; in assay [9], 0.41%; in assay [10] it was -0.67%.

Take `Nc1nccc(-c2c(-c3ccc(F)cc3)ncn2CCCN2CCOCC2)n1`: the inhibition in assay [1] was found to be 8.06%; in assay [2] it was 5.23%; in assay [3] it was 4.45%; in [4], 5.84%; in assay [5], 7.98%; in [6] it was 3.71%. The inhibition in assay [7] is 5.25%; in [8] it was 4.5%; in assay [9], 5.71%; in [10], -0.66%.

`COc1cc(/C=N/Nc2ncnc3c2cnn3C(C)C)ccc1O`: the inhibition in assay [1] was found to be 21.4%; in assay [2] it was 2.16%; in assay [3], 1.21%; in assay [4], 6.6%; in assay [5], 19.1%; in [6], 1.8%. Moreover, the inhibition in [7] was 7.78%; in [8], 1.29%; in assay [9], 8.02%; in [10] it was 0.35%.

As usually defined, the inhibition is the change of the read-out against control, counted positive when it falls.
